This note sets out measurements from publication PMC4336329 (PLoS ONE, 2015).

The campaign covered roughly 310,000 compounds. About 2,200 (0.71%) showed an effect of 50% or more. Effects have a minus sign here. This is one part of a sample in which strong results are shown more often than they occur.

For this experiment, the target named is human ether-à-go-go-related gene (hERG) potassium channel (human, UniProt Q12809). Description: primary screen, population patch clamp on CHO cells stably expressing hERG; higher = less effect of the substance.
Sequence of human ether-à-go-go-related gene (hERG) potassium channel (Q12809 whole entry, looked up): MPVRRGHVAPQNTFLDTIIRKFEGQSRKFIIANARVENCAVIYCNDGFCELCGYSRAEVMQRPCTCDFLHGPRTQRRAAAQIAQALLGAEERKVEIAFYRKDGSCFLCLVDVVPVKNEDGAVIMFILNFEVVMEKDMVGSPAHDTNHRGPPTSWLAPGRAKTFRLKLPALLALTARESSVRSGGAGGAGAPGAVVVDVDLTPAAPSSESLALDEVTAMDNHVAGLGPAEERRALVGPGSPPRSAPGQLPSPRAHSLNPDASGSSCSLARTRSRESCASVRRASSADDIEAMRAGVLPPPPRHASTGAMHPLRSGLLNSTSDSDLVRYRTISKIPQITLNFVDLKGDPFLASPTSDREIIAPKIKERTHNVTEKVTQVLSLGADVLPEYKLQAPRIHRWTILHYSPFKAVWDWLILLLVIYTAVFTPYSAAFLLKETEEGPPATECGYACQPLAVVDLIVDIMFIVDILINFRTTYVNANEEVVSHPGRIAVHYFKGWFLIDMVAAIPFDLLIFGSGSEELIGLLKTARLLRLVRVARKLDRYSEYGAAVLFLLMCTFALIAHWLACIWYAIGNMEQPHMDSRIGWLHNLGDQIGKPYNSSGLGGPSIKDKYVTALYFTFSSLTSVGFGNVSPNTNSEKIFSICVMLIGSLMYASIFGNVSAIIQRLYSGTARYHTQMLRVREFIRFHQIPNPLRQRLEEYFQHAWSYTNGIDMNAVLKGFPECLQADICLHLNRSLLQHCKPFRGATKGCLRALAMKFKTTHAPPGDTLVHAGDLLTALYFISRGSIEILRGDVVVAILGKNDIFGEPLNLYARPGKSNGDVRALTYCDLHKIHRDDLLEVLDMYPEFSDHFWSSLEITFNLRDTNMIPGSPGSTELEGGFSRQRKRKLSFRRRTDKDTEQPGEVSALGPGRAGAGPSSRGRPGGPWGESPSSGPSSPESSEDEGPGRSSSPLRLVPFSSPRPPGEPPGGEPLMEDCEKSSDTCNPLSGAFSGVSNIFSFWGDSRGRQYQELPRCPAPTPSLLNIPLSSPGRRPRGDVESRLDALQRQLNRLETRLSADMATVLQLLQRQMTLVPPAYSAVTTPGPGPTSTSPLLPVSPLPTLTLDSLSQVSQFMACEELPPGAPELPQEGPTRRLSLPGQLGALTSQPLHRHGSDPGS
In the case of `CN(C)CCN1C(=O)c2oc3ccccc3c(=O)c2C1c1ccc(F)cc1` (stereo not shown), the “hERG current change (%, negative = inhibition) at 1uM” value is -2.93%. Consider `CCc1cc2c(SCC(=O)N(C)C3CCS(=O)(=O)C3)ncnc2s1` (stereo not shown), for which the “hERG current change (%, negative = inhibition) at 1uM” value is given as -7.21%. On to `OC(COc1ccccc1)Cn1c2ccccc2c2ccccc21` (stereo not shown), for which the “hERG current change (%, negative = inhibition) at 1uM” value is reported as 8.25%. Take `O=C(CN1CCN(C(=O)C2COc3ccccc3O2)CC1)Nc1ccc(F)cc1` (stereo not shown): the “hERG current change (%, negative = inhibition) at 1uM” value is reported as -63.5%. For `CCCCc1nc(NCC2CCCO2)c(C#N)c2c1COC(C)(C)C2` (stereo not shown), the “hERG current change (%, negative = inhibition) at 1uM” value came to 6.42%. Consider `O=C(c1ccc(C(F)(F)F)cc1)N1CCCCC1`, for which the “hERG current change (%, negative = inhibition) at 1uM” value came out at -4.21%.

For the compound `COc1ccc(NC(=O)CN2CC(c3ccccc3)CC2=O)cc1OC` (stereo not shown), the “hERG current change (%, negative = inhibition) at 1uM” value is reported as 12.3%. The value for `COc1ccccc1CNC(=O)C1(c2ccc(Cl)cc2)CC1` was 0.547%. Turning to `CCN(CC)CCNS(=O)(=O)c1ccc2[nH]cc(C(=O)O)c(=O)c2c1`, the “hERG current change (%, negative = inhibition) at 1uM” value is 10.9%. As to `CC(=O)N1CCC(C(=O)Nc2ccccc2)(N(Cc2ccccc2)C(=O)c2cccnc2)CC1`, the “hERG current change (%, negative = inhibition) at 1uM” value is recorded as 17.6%. The value for `CCCCCCN1C2=NCCN2c2ccccc21.Cl` was -82.3%. For `Cc1ccc(C(OCC(O)CN2CCCCC2CO)c2ccccc2)cc1` (stereo not shown), the “hERG current change (%, negative = inhibition) at 1uM” value is on record as -39.7%. On to `CCCN1CCN(c2nc(-c3cccs3)nc3ccccc23)CC1`, for which the “hERG current change (%, negative = inhibition) at 1uM” value was determined as -16.1%. For the compound `Cc1nc2nc(-c3ccc(Cl)cc3)nn2c(C)c1Cl`, the “hERG current change (%, negative = inhibition) at 1uM” value is 13.4%. The same measure for `CCN(CC)CCn1nc2c3c(cccc3c1=O)-c1ccccc1-2`: -50%; for `O=C(Oc1c(-c2ccco2)oc2ccccc2c1=O)c1cccnc1`: 16.2%; for `N=c1c(C(=O)NC2CCCC2)cc2c(=O)n3ccccc3nc2n1CCCN1CCOCC1`: -63.7%. Consider `O=C1C(Cl)=C(N2CCN(Cc3ccccc3)CC2)C(=O)N1c1ccccc1`, for which the “hERG current change (%, negative = inhibition) at 1uM” value is on record as 8.07%.

Turning to `COc1ccc(Nc2nc(C)nc3c2nnn3Cc2ccccc2)cc1OC`, the “hERG current change (%, negative = inhibition) at 1uM” value was 4.84%.

Take `Cc1cc2c(cc1C)[n+](C)cn2CC(O)COCC1CC=CCC1.[I-]` (stereo not shown): the “hERG current change (%, negative = inhibition) at 1uM” value turned out to be 11%.

As for `O=S(=O)(Nc1ccc(Cl)cn1)c1ccc(Cl)cc1`, the “hERG current change (%, negative = inhibition) at 1uM” value is 16.8%. The value for `CCOC(=O)C1(CCc2ccccc2)CCN(Cc2ccc3c(c2)OCCO3)CC1` was -91.4%; that for `Cc1ccc(-c2nn(-c3ccccc3)cc2C(=O)NCC2CCCO2)cc1` (stereo not shown) was 1.49%. On to `COc1cccc(C(=O)NNS(=O)(=O)c2ccc(C)cc2)c1`, for which the “hERG current change (%, negative = inhibition) at 1uM” value came to 13%. As to `CCOC(=O)c1c(NC(=O)CCS(=O)(=O)c2ccccc2)sc2c1CCN(C)C2.Cl`, the “hERG current change (%, negative = inhibition) at 1uM” value is given as -9.18%.

Turning to `Cc1ccc(CN2CCN(Cc3nc(C(C)C)cs3)CC2CCO)cc1` (stereo not shown), the “hERG current change (%, negative = inhibition) at 1uM” value was -50.8%. The same measure for `O=S(=O)(c1ccccc1)N(CC(O)CN1CCCC1)c1ccccc1` (stereo not shown): 3.65%; for `COc1ccc(NC(=O)CSc2nc3ccccc3c(=O)n2CCCO)cn1`: -26.1%; for `O=C(c1cc(-c2ccc(O)cc2)on1)N1CCCc2ccccc21`: 8.9%. The value for `CCCCC(O)(CCN1CCOCC1)c1ccc(Cl)cc1.Cl` (stereo not shown) was -51.3%; that for `CCN1C(=O)[C@H]2[C@@H](c3ccc(-c4ccc(OC)cc4)cc3)N3CCC[C@@]3(C(=O)OC)[C@H]2C1=O.O=C(O)C(F)(F)F` was 11.6%; that for `Cc1ccccc1OCCC(=O)Nc1ccccc1C(=O)N1CCCCC1` was 10.9%. In the case of `Cc1ccc(CN2CCN(Cc3cccc(-n4cccn4)c3)CC2CCO)cc1` (stereo not shown), the “hERG current change (%, negative = inhibition) at 1uM” value was -80.1%. With `CCN(CC(=O)NCc1ccc(F)cc1)S(=O)(=O)c1ccc(C)cc1`, the “hERG current change (%, negative = inhibition) at 1uM” value is -13.7%.

Consider `Cc1c(C(=O)N2CCN(CCc3ccccn3)CC2)oc2ccc(F)cc12`, for which the “hERG current change (%, negative = inhibition) at 1uM” value is -61.3%. The value for `Cn1cc(CN2CCC(n3nccc3NC(=O)c3ccccc3Cl)CC2)c2ccccc21` was -47.6%; that for `CCN1CCCC1Cn1cnc2c([nH]c3ccc(OC)cc32)c1=O` (stereo not shown) was -58.5%. Take `COc1ccc(/C=N/NC(=O)c2cc(OC)c(OC)c(OC)c2)cc1CN1CCc2cc(OC)c(OC)cc2C1C` (stereo not shown): the “hERG current change (%, negative = inhibition) at 1uM” value amounted to -21.9%.

Consider `Fc1ccc(NC(=S)Nc2ccc(F)c(Cl)c2)cc1Cl`, for which the “hERG current change (%, negative = inhibition) at 1uM” value was found to be 7.52%.

Regarding `CCC(CC)c1nnc(NC(=O)c2ccc(N3CCCCC3)c([N+](=O)[O-])c2)s1`, the “hERG current change (%, negative = inhibition) at 1uM” value is -9.23%. As to `Cn1c(CN2CCCCC2)nc2cc(NS(=O)(=O)c3ccc(F)cc3)ccc21`, the “hERG current change (%, negative = inhibition) at 1uM” value is on record as -21.8%. The value for `O=C(C1CCN(C2CC(=O)N(c3ccc(Cl)cc3)C2=O)CC1)N1CCOCC1` (stereo not shown) was 2.01%; that for `COc1ccc(/C=N/NC(=O)c2cccnc2)cc1CN1CCN(c2ccc(F)cc2)CC1` was -0.578%; that for `COc1ccc(CCNC2CC(=O)N(CCc3ccc(OC)c(OC)c3)C2=O)cc1` (stereo not shown) was 7.42%.

On to `Cl.Fc1ccccc1CNCCC(Cc1ccccc1)c1ccc2c(c1)OCO2` (stereo not shown), for which the “hERG current change (%, negative = inhibition) at 1uM” value came out at 10.8%.

For the compound `COc1ccc(C(CNC(=O)COc2ccccc2)N2CCCCC2)cc1` (stereo not shown), the “hERG current change (%, negative = inhibition) at 1uM” value turned out to be -4.21%. For the compound `CCOC(=O)N1CCC(NC(=O)C2CCCN(Cc3nc(-c4ccc(CC)cc4)oc3C)C2)CC1` (stereo not shown), the “hERG current change (%, negative = inhibition) at 1uM” value is -39.3%. `O=C(CSCc1c(F)cccc1Cl)NCC1CCCO1` (stereo not shown): the “hERG current change (%, negative = inhibition) at 1uM” value was determined as -1.83%. The value for `Cc1cc(NC(=O)CCC(=O)N(Cc2cccnc2)C(C(=O)NC(C)(C)C)c2ccccc2Cl)no1` (stereo not shown) was 14.7%; that for `CCOC(=O)C(NC(C)=O)(Nc1ccc(S(=O)(=O)Nc2ncccn2)cc1)C(F)(F)F` (stereo not shown) was 18.1%. As for `CCc1ccc(CN2CCN(Cc3ccc(SC)cc3)CC2)cc1.O=C(O)C(=O)O`, the “hERG current change (%, negative = inhibition) at 1uM” value stood at -27.1%.

As to `CCn1ccnc1CN1CCC(n2nccc2NC(=O)c2ccccc2OC)CC1`, the “hERG current change (%, negative = inhibition) at 1uM” value is given as -64.9%. Turning to `Cc1ccc(NC(=S)NCCc2ccc(Cl)cc2)c(C)c1`, the “hERG current change (%, negative = inhibition) at 1uM” value was 12.4%. In the case of `O=C(Nc1nc2ccccc2n1CCN1CCCCC1)c1ccco1`, the “hERG current change (%, negative = inhibition) at 1uM” value came to -37.4%. The value for `COc1cccc(/C=C/C(=O)OCC(=O)NC2CC2)c1` was 10.5%.
